Experimental data as given in PubChem BioAssay (Tox21).
Inconclusive results are not listed. Active and inactive are the calls of the source. Unless noted, the call rests on the fitted dose curve; in most records, active means well fitted curve in the direction sought with a large enough effect in the repeat runs; inconclusive means weak or mixed curves; inactive means no such curve, though single readings can be large; an effect the other way counts as inactive or inconclusive.

What was measured:
[1] = qHTS assay for small molecule agonists of the p53 signaling pathway (AID 651631; calls by dose curve; further: nearly all actives have a fitted effect of over 15% in size)
Summary of the method: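 Agonist mode screen using a stably integrated beta-lactamase gene under p53 response elements in HCT-116 cells. Compound exposure lasts 16 h at 37 °C; fluorescence intensity is measured following 2 h FRET substrate loading.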

[2] = qHTS assay for small molecules that induce genotoxicity in human embryonic kidney cells expressing luciferase-tagged ATAD5 (AID 651632); further: nearly all actives have a fitted effect of over 15% in size
Summary of the method: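 ATAD5-luc HEK293T, 2,000 cells/well; cpd or DMSO pin-transferred; 16 hr, 37C/5% CO2; Amplite 30 min RT; luminescence.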

[3] = qHTS assay for small molecule agonists of the p53 signaling pathway - cell viability (AID 651633; calls by dose curve;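 further: p53RE-bla HCT reporter cells with a stable beta-lactamase p53 reporter; series mostly up to about 83 µM; nearly all actives have a fitted effect of over 30% in size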)
Summary of the method: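 p53RE-bla cells were treated with compound for 16 hours at 37 C. Cytotoxicity was then measured as CellTiter-Glo luminescence after 30 min at room temperature.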

[4] = qHTS assay for small molecules that induce genotoxicity in human embryonic kidney cells expressing luciferase-tagged ATAD5 - cell viability (AID 651634; calls by dose curve; further: nearly all actives have a fitted effect of over 25% in size)
Summary of the method: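 Fluorescence from CellTiter-Fluor, reporting protease activity within live cells, served as the viability read-out. HEK293T cells carrying luciferase-tagged ATAD5 had been treated with compound for 15.5 hr at 37C.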

[5] = qHTS assay for small molecule disruptors of the mitochondrial membrane potential - cell viability (AID 720634; calls by dose curve;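 further: human HepG2 liver cancer cells; series mostly up to about 83 µM; nearly all actives have a fitted effect of over 20% in size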)
Summary of the method: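 Cells: HepG2, 2,000/well, attached overnight. Compound 1 hr, 37 C/5% CO2. +m-MPI dye, +CellTiter-Glo 30 min RT. Readout: luminescence (ATP).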

[6] = qHTS assay for small molecule disruptors of the mitochondrial membrane potential (AID 720635)
Summary of the method: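 HepG2 cells exposed to compound 1 hr at 37C, then Mito-MPS dye 30 min. Ratio read of aggregate (540/590 nm) versus monomer (490/535 nm) fluorescence.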

[7] = qHTS assay to test for compound auto fluorescence at 590 nm (red) in HepG2 cells (AID 720674)
Summary of the method: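 HepG2 cells, 2,000 per well in MEM with 10% FBS, attached overnight at 37 C, then got 23 nL compound or DMSO. After 1 hr at 37 C, 5% CO2, red fluorescence was read at 540/590 nm against Rose Bengal sodium as reference.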

[8] = qHTS assay to test for compound auto fluorescence at 535 nm (green) in HepG2 cells (AID 720675)
[9] = qHTS assay to test for compound auto fluorescence at 460 nm (blue) in HEK293 cells (AID 720678)
Summary of the method: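 Blue-channel (Ex/Em 405/460 nm) intensity measured in HEK293 cultures after overnight compound exposure at 37C; signal expressed relative to triamterene. Cells plated 2,000 per well in 10% dialyzed FBS medium and allowed 4-5 hr to attach.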

[10] = qHTS assay to test for compound auto fluorescence at 590 nm (red) in HEK293 cells (AID 720679)
Summary of the method: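 Red-channel autofluorescence (Ex/Em 540/590 nm; Rose Bengal sodium reference) was measured after overnight 37C, 5% CO2 exposure of attached HEK293 cells, 2,000 per well in medium with 10% dialyzed FBS.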

[11] = qHTS assay to test for compound auto fluorescence at 535 nm (green) in HEK293 cells (AID 720680)
[12] = qHTS assay to test for compound auto fluorescence at 460 nm (blue) in HEK293 cell free culture (AID 720681)
Summary of the method: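 Compounds were added to cell-free DMEM with 10% FBS and fluorescence read directly. The blue channel used 405 nm excitation and 460 nm emission, with triamterene as the reference fluorophore.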

[13] = qHTS assay to test for compound auto fluorescence at 535 nm (green) in HEK293 cell free culture (AID 720682)
Summary of the method: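 No cells present: wells hold DMEM supplemented with 10% FBS, into which compound or vehicle is pinned. Green emission is then recorded (485 nm excitation, 535 nm emission) and scaled to fluorescein.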

[14] = qHTS assay to test for compound auto fluorescence at 590 nm (red) in HEK293 cell free culture (AID 720683)
Summary of the method: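 Cell-free wells of DMEM with 10% FBS received compound, and intrinsic fluorescence was read at excitation/emission 540/590 nm. Values expressed as equivalence to Rose Bengal sodium.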

[15] = qHTS assay to test for compound auto fluorescence at 590 nm (red) in HepG2 cell free culture (AID 720684)
Summary of the method: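 Compound was pinned into wells holding MEM with 10% FBS and no cells, and red fluorescence was read at Ex/Em 540/590 nm. Signal is expressed as auto fluorescence equivalency relative to Rose Bengal sodium.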

[16] = qHTS assay to test for compound auto fluorescence at 460 nm (blue) in HepG2 cell free culture (AID 720685)
Summary of the method: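 Compound (23 nL) or DMSO pinned into cell-free MEM with 10% FBS; blue fluorescence read at 405/460 nm excitation/emission, expressed as auto-fluorescence equivalency to triamterene.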

[17] = qHTS assay to test for compound auto fluorescence at 535 nm (green) in HepG2 cell free culture (AID 720686)
[18] = qHTS assay to test for compound auto fluorescence at 460 nm (blue) in HepG2 cells (AID 720687)
Summary of the method: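 HepG2 cells in MEM with 10% FBS, attached overnight at 37 C, were exposed to compound or DMSO for 1 hr at 37 C, 5% CO2. Blue fluorescence was read at 405/460 nm, with triamterene as reference fluorophore.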

[19] = molecular target: Glucocorticoid receptor (Homo sapiens) (UniProt P04150); test: qHTS assay to identify small molecule antagonists of the glucocorticoid receptor (GR) signaling pathway (AID 720692; active means well fitted inhibition curve with a large enough effect in the signal ratio in the repeat runs, not every such curve was filed as active; the % refers to the signal ratio)
Sequence of Glucocorticoid receptor (Homo sapiens) (P04150 whole entry, looked up): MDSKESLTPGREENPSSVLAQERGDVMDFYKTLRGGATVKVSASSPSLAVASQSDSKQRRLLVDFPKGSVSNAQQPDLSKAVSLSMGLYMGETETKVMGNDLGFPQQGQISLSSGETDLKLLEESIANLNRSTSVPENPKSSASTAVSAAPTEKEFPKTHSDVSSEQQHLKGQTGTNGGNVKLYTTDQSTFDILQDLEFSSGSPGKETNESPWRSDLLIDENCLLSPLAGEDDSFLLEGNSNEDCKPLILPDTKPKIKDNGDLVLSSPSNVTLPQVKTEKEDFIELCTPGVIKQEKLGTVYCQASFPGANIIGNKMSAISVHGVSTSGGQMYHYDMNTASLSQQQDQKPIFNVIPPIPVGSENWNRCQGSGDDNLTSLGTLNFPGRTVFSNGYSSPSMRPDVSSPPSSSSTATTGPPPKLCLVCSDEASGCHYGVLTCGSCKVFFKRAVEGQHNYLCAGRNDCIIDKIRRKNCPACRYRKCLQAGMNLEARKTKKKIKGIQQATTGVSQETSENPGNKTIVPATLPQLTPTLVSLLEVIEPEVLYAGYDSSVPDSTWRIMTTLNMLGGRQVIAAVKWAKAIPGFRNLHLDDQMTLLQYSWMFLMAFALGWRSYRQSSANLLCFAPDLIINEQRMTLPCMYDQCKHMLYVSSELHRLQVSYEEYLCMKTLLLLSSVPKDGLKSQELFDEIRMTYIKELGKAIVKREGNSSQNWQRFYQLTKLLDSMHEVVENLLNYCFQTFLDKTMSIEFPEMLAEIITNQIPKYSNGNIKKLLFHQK
Summary of the method: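 HeLa GR-bla cells; cmpd + dex 5 nM final, 18 h 37 C; LiveBLAzer B/G FRET substrate 2 h RT; fluorescence intensity read. Antagonist mode, qHTS.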

[20] = molecular target: Glucocorticoid receptor (Homo sapiens) (UniProt P04150); test: qHTS assay to identify small molecule agonists of the glucocorticoid receptor (GR) signaling pathway (AID 720691; active means well fitted activation curve with a large enough effect in the signal ratio in the repeat runs, not every such curve was filed as active; the % refers to the signal ratio)
Summary of the method: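 Fluorescence intensity from LiveBLAzer B/G FRET substrate (2 h, room temperature) reports beta-lactamase expression driven by the glucocorticoid response element in GR-bla HeLa cells after 18 h compound exposure at 37 C.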

Measured: Potency

O=c1cc[nH]c(=O)[nH]1
not listed: [20]
inactive: all other assays above

CCCCNC(=O)NS(=O)(=O)c1ccc(N)cc1
not listed: [19] | [20]
inactive: all other assays above

C[C@]12C=CC(=O)C=C1CC[C@@H]1[C@@H]2C(=O)C[C@@]2(C)[C@H]1CC[C@]2(O)C(=O)CO
not listed: [5] | [19] | [20]
inactive: all other assays above

CC1(C)O[C@@H]2[C@@H](CO[C@@]3(COS(N)(=O)=O)OC(C)(C)O[C@@H]23)O1
not listed: [5] | [19] | [20]
inactive: all other assays above

CN(C)Cc1cc(CN(C)C)c(O)c(CN(C)C)c1
not listed: [20]
inactive: all other assays above

CCN(CC)CCOC(=O)c1ccc(N)cc1
not listed: [6] | [19] | [20]
inactive: all other assays above

C=CC(=O)NC(C)(C)CS(=O)(=O)O
not listed: [5] | [19] | [20]
inactive: all other assays above

Cc1cccc(Nc2cc(Cl)nc(SCC(=O)O)n2)c1C
inactive: all assays above
